In PubChem BioAssay (NCATS):
Inconclusive results are not listed. A number with no mark means an inactive call. The source made the active and inactive calls. The call rests on the fitted dose curve.

assay: S16 Schwann cell PMP22 intronic element beta-lactamase assay (AID 624044); conditions: S16 rat Schwann cells, PMP22 element beta-lactamase FRET, 24 h; series mostly up to 38.3 µM; ratio activity, negative = inhibition: at the top concentration; further: nearly all actives have a fitted effect of over 15% in size;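 on ratio activity, negative = inhibition: 0% = DMSO and -100% = potassium clavulanate positive control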
Procedure, shortened: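 Rat S16 Schwann cells with beta-Lac driven by a PMP22 intronic element, compound-treated 24 h at 37 °C. LiveBLAzer FRET B/G read: 460 nm normalized to potassium clavulanate vs DMSO; 535 nm FRET as viability; concentration-effect curves classified.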
Potency means the concentration at half of the fitted maximal effect.

Row | Structure (SMILES) | ratio activity, negative = inhibition | Potency
1 | O=C(NC(=O)c1c(F)cccc1F)Nc1ccc(Cl)c(Oc2ncc(C(F)(F)F)cc2Cl)c1 | 1.64% | –
2 | COc1ccc2c3c1O[C@H]1C(=O)CC[C@H]4[C@@H](C2)N(C)CC[C@]314 | 3.42% | –
3 | Clc1ccc(C2(Cn3cncn3)OCCO2)c(Cl)c1 | -2.85% | –
4 | CNC(C)C(O)c1ccc(O)cc1 (configuration not stated) | 0.0634% | –
5 | CCCC(C)(COC(N)=O)COC(=O)NC1CC1 (configuration not stated) | 5.26% | –
6 | CN1CCCC(=C(c2cccs2)c2cccs2)C1 | -4.04% | –
7 | O=C1CC[C@@]2(O)C3Cc4ccc(O)c5c4C2(CCN3CC2CC2)[C@H]1O5 (some centres not stated) | -4.96% | –
8 | CC(C)(O)C1C2OC(=O)C1C1(O)CC3OC34C(=O)OC2C14C (configuration not stated) | -1.01% | –
9 | CC[N+](C)(CC)CCOC(=O)C(O)(c1ccccc1)c1ccccc1 | 7.82% | –
10 | O=c1[nH]cc(N(CCCl)CCCl)c(=O)[nH]1 | -0.824% | –
11 | Cn1sc(Cl)cc1=O | 5.16% | –
12 | CCC1(c2ccccc2)C(=O)NC(=O)NC1=O | 2.46% | –
13 | Oc1cccc[c]1[Hg][Cl] | – | 4.46 µM (active)
14 | Clc1ccc(Cl)cc1 | -0.841% | –
15 | CCC1(C)CC(=O)NC(=O)C1 | 9.7% [at 17.1 µM] | –
16 | O=C(CCl)c1ccc(Oc2ccc(C(=O)CCl)cc2)cc1 | 3.64% | –
17 | OC(c1ccccc1)(c1ccccc1)C1CN2CCC1CC2 (configuration not stated) | -10.9% | –
18 | c1csc(C2(N3CCCCC3)CCCCC2)c1 | 0.224% | –
19 | O=C1CN=C(c2ccccc2)c2cc(Cl)ccc2N1CC1CC1 | -0.285% | –
20 | O=C(CS(=O)C(c1ccccc1)c1ccccc1)NO (configuration not stated) | -8.63% | –
21 | O=C1CCCCC1CN1CCCCC1 (configuration not stated) | 2.38% | –
22 | O=C1CN(O)C(c2ccccc2)=c2cc(Cl)ccc2=N1 | 1.27% | –
